# This is one part of a sample in which the strongest signals are shown more often than they occur.
# B1: Gal 4 (Mus musculus), P56470 (protein)
# chain: MAYVPAPGYQPTYNPTLPYYQPIPGGLNVGMSVYIQGVASEHMKRFFVNFVVGQDPGSDVAFHFNPRFDGWDKVVFNTLQGGKWGSEERKRSMPFKKGAAFELVFIVLAEHYKVVVNGNPFYEYGHRLPLQMVTHLQVDGDLQLQSINFIGGQPLRPQGPPMMPPYPGPGHCHQQLNSLPTMEGPPTFNPPVPYFGRLQGGLTARRTIIIKGYVPPTGKSFAINFKVGSSGDIALHINPRMGNGTVVRNSLLNGSWGSEEKKITHNPFGPGQFFDLSIRCGLDRFKVYANGQHLFDFAHRLSAFQRVDTLEIQGDVTLSYVQI
# Assays:
# Test in all cases: glycan array binding signal (z-score within array); higher = stronger binding
# Details in all cases: glycan notation: IUPAC condensed, linker removed
# [1] = target: Glc(a1-4)Glc
# Procedure, shortened: (§1)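 Glycan array data were curated from 3228 arrays in the Consortium for Functional Glycomics database and kept only where the protein sequence was available. Glycan names were converted to IUPAC-condensed notation, and columns mapping to the same glycan were averaged. The binding signal is a within-array Z-score, averaged across arrays of the same protein sequence at different concentrations or buffers and across linkers. Negative Z-scores can be read as non-binding.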
# [2] = target: GlcA(b1-3)Gal
# Procedure, shortened: as §1
# [3] = target: GlcNAc(b1-2)Man(a1-3)[GlcNAc(b1-4)][GlcNAc(b1-2)Man(a1-6)]Man(b1-4)GlcNAc(b1-4)[Fuc(a1-6)]GlcNAc
# Procedure, shortened: as §1
# [4] = target: GlcNAc(b1-2)[GlcNAc(b1-4)]Man(a1-3)[GlcNAc(b1-4)][GlcNAc(b1-2)[GlcNAc(b1-6)]Man(a1-6)]Man(b1-4)GlcNAc(b1-4)GlcNAc
# Procedure, shortened: as §1
# [5] = target: GlcNAc(b1-3)Gal(b1-4)GlcNAc(b1-3)Gal(b1-4)GlcNAc(b1-3)Gal(b1-4)GlcNAc(b1-2)[GlcNAc(b1-3)Gal(b1-4)GlcNAc(b1-3)Gal(b1-4)GlcNAc(b1-3)Gal(b1-4)GlcNAc(b1-6)]Man(a1-6)[GlcNAc(b1-3)Gal(b1-4)GlcNAc(b1-3)Gal(b1-4)GlcNAc(b1-3)Gal(b1-4)GlcNAc(b1-2)Man(a1-3)]Man(b1-4)GlcNAc(b1-4)[Fuc(a1-6)]GlcNAc
# Procedure, shortened: as §1
# [6] = target: GlcNAc(b1-3)Gal(b1-4)GlcNAc(b1-3)[GlcNAc(b1-3)Gal(b1-4)GlcNAc(b1-3)]GalNAc
# Procedure, shortened: as §1
# [7] = target: GlcNAc(b1-3)Gal(b1-4)GlcNAc(b1-6)[Gal(b1-3)]GalNAc
# Procedure, shortened: as §1
# [8] = target: GlcNAc(b1-3)Man
# Procedure, shortened: as §1
# [9] = target: GlcNAc(b1-4)GlcNAc(b1-4)GlcNAc
# Procedure, shortened: as §1
# [10] = target: Kdn(a2-6)Gal(b1-4)GlcNAc
# Procedure, shortened: as §1
# [11] = target: Neu5Ac(a2-3)Gal(b1-3)GlcNAc(b1-3)Gal(b1-3)GlcNAc
# Procedure, shortened: as §1
# [12] = target: Neu5Ac(a2-3)Gal(b1-3)GlcNAc(b1-3)Gal(b1-4)GlcNAc
# Procedure, shortened: as §1
# [13] = target: Neu5Ac(a2-3)Gal(b1-3)[Fuc(a1-4)]GlcNAc(b1-3)Gal(b1-4)[Fuc(a1-3)]GlcNAc
# Procedure, shortened: as §1
# [14] = target: Neu5Ac(a2-3)Gal(b1-4)GlcNAc(b1-2)[Neu5Ac(a2-3)Gal(b1-4)GlcNAc(b1-6)]Man(a1-6)[Neu5Ac(a2-3)Gal(b1-4)GlcNAc(b1-2)Man(a1-3)]Man(b1-4)GlcNAc(b1-4)GlcNAc
# Procedure, shortened: as §1
# [15] = target: Neu5Ac(a2-3)Gal(b1-4)GlcNAc(b1-2)[Neu5Ac(a2-3)Gal(b1-4)GlcNAc(b1-6)]Man(a1-6)[Neu5Ac(a2-3)Gal(b1-4)GlcNAc(b1-2)Man(a1-3)][GlcNAc(b1-4)]Man(b1-4)GlcNAc(b1-4)GlcNAc
# Procedure, shortened: as §1
# [16] = target: Neu5Ac(a2-3)Gal(b1-4)GlcNAc(b1-3)Gal(b1-4)GlcNAc(b1-3)Gal(b1-4)GlcNAc
# Procedure, shortened: as §1
# [17] = target: Neu5Ac(a2-3)Gal(b1-4)GlcNAc(b1-6)GalNAc
# Procedure, shortened: as §1
# [18] = target: Neu5Ac(a2-3)Gal(b1-4)GlcNAc(b1-6)[Gal(b1-3)]GalNAc
# Procedure, shortened: as §1
# [19] = target: Neu5Ac(a2-6)Gal(b1-4)GlcNAc(b1-2)Man(a1-3)[Neu5Ac(a2-6)Gal(b1-4)GlcNAc(b1-2)Man(a1-6)]Man(b1-4)GlcNAc(b1-4)GlcNAc
# Procedure, shortened: as §1
# [20] = target: Neu5Ac(a2-6)Gal(b1-4)GlcNAc(b1-2)Man(a1-6)[Gal(b1-4)GlcNAc(b1-2)Man(a1-3)]Man(b1-4)GlcNAc(b1-4)GlcNAc
# Procedure, shortened: as §1
# [21] = target: Neu5Ac(a2-6)Gal(b1-4)GlcNAc(b1-3)Gal(b1-4)GlcNAc(b1-3)Gal(b1-4)GlcNAc(b1-2)Man(a1-3)[Neu5Ac(a2-6)Gal(b1-4)GlcNAc(b1-3)Gal(b1-4)GlcNAc(b1-3)Gal(b1-4)GlcNAc(b1-2)Man(a1-6)]GalNAc
# Procedure, shortened: as §1
# [22] = target: Neu5Ac(a2-6)Gal(b1-4)GlcNAc(b1-6)[Gal(b1-3)GlcNAc(b1-3)]Gal(b1-4)Glc
# Procedure, shortened: as §1
# [23] = target: Neu5Ac(a2-6)GalNAc(b1-4)GlcNAc6S
# Procedure, shortened: as §1
# [24] = target: Neu5Ac(a2-8)Neu5Ac(a2-3)Gal(b1-3)GalNAc(b1-4)[Neu5Ac(a2-3)]Gal(b1-4)Glc
# Procedure, shortened: as §1
# [25] = target: Neu5Ac(a2-8)Neu5Ac(a2-8)Neu5Ac(a2-3)[GalNAc(b1-4)]Gal(b1-4)Glc
# Procedure, shortened: as §1
# [26] = target: Neu5Ac9Ac(a2-6)Gal(b1-4)GlcNAc
# Procedure, shortened: as §1
# [27] = target: Neu5Gc(a2-6)Gal(b1-4)GlcNAc
# Procedure, shortened: as §1
# [28] = target: Neu5Gc(a2-8)Neu5Gc(a2-3)Gal(b1-4)GlcNAc(b1-3)Gal(b1-4)GlcNAc
# Procedure, shortened: as §1
binder,measurement,setting,value
B1,glycan array binding signal (z-score),[1],-0.244
same,glycan array binding signal (z-score),[2],-0.24
same,glycan array binding signal (z-score),[3],-0.278
same,glycan array binding signal (z-score),[4],-0.23
same,glycan array binding signal (z-score),[5],-0.244
same,glycan array binding signal (z-score),[6],-0.255
same,glycan array binding signal (z-score),[7],-0.174
same,glycan array binding signal (z-score),[8],-0.218
same,glycan array binding signal (z-score),[9],-0.23
same,glycan array binding signal (z-score),[10],-0.242
same,glycan array binding signal (z-score),[11],0.107
same,glycan array binding signal (z-score),[12],-0.205
same,glycan array binding signal (z-score),[13],-0.234
same,glycan array binding signal (z-score),[14],-0.196
same,glycan array binding signal (z-score),[15],-0.338
same,glycan array binding signal (z-score),[16],-0.231
same,glycan array binding signal (z-score),[17],-0.314
same,glycan array binding signal (z-score),[18],-0.228
same,glycan array binding signal (z-score),[19],-0.226
same,glycan array binding signal (z-score),[20],-0.196
same,glycan array binding signal (z-score),[21],-0.294
same,glycan array binding signal (z-score),[22],-0.295
same,glycan array binding signal (z-score),[23],-0.293
same,glycan array binding signal (z-score),[24],-0.247
same,glycan array binding signal (z-score),[25],-0.227
same,glycan array binding signal (z-score),[26],-0.232
same,glycan array binding signal (z-score),[27],-0.231
same,glycan array binding signal (z-score),[28],-0.309

# Reference: the supplement of paper PMC8728848
